The subject of one assay is ICS. Description: qHTS profiling for inhibitors of Plasmodium falciparum proliferation (AID 504749). Note: potency is the fitted concentration of half-maximal effect. The note with it: P. falciparum in erythrocytes, SYBR Green DNA, 72 h; series mostly up to 28.7 µM. In short, it runs like this: (§1)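 Infected RBCs, 0.3% parasitemia/2.5% Hct final; cpd 72 h, 37 C, 5% CO2; lysis buffer with saponin/triton/SYBR Green I, o/n RT dark; FI 485/535; norm. to artemisinin (0.29 uM) and DMSO.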
For orientation: qHTS replaces the single test concentration by a dilution series.

The next assay has as its system JCK. The description is as above. The note with it: P. falciparum in erythrocytes, SYBR Green DNA, 72 h; series mostly up to 28.7 µM. In short, it runs like this:
as §1

Another assay relates to N140. The description is as above. The settings on record: P. falciparum in erythrocytes, SYBR Green DNA, 72 h; series mostly up to 28.7 µM. A digest of the protocol: as §1
Another assay concerns P93_24. The assay is described as above. The note with it: P. falciparum in erythrocytes, SYBR Green DNA, 72 h; series mostly up to 28.7 µM. A digest of the protocol:
as §1

For another assay, the system named is P94_40. The description is as above. The note with it: P. falciparum in erythrocytes, SYBR Green DNA, 72 h; series mostly up to 28.7 µM. A digest of the protocol:
as §1

Another assay relates to PAD. Described as above. The note with it: P. falciparum in erythrocytes, SYBR Green DNA, 72 h; series mostly up to 28.7 µM. A digest of the protocol: as §1
Another assay relates to PC15. The description is as above. The settings on record: P. falciparum in erythrocytes, SYBR Green DNA, 72 h; series mostly up to 28.7 µM. A digest of the protocol: as §1
A further assay relates to PC26. The description is as above. The note with it: P. falciparum in erythrocytes, SYBR Green DNA, 72 h; series mostly up to 28.7 µM. A digest of the protocol:
as §1

Another assay relates to PC49. Described as above. The settings on record: P. falciparum in erythrocytes, SYBR Green DNA, 72 h; series mostly up to 28.7 µM. A digest of the protocol: as §1
Another assay concerns SC27B. Described as above. The settings on record: P. falciparum in erythrocytes, SYBR Green DNA, 72 h; series mostly up to 28.7 µM. In short, it runs like this: as §1
Another assay relates to TAB109. The assay is described as above. The settings on record: P. falciparum in erythrocytes, SYBR Green DNA, 72 h; series mostly up to 28.7 µM. A digest of the protocol: as §1
In the next assay the test system is TAB113. The assay is described as above. The note with it: P. falciparum in erythrocytes, SYBR Green DNA, 72 h; series mostly up to 28.7 µM. In short, it runs like this:
as §1

Another assay relates to TAB165. The assay is described as above. The settings on record: P. falciparum in erythrocytes, SYBR Green DNA, 72 h; series mostly up to 28.7 µM. A digest of the protocol: as §1
In the next assay the test system is W2. Described as above. The note with it: P. falciparum in erythrocytes, SYBR Green DNA, 72 h; series mostly up to 28.7 µM. A digest of the protocol: as §1
In the next assay the test system is KB-3-1. Description: Cytotoxic Profiling of Annotated Libraries Using Quantitative High-Throughput Screening (AID 1296008). Note: % is set by controls: 0 for no effect and ±100 for the full control effect. The settings on record: Five cell lines viability, CellTiter-Glo ATP luminescence, 48-72 h; max response: hits give low values. A digest of the protocol:
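Cytotoxicity was measured as CellTiter-Glo ATP luminescence, read after 10 min at room temperature. Compound treatment of the cells lasted 48 or 72 hr at 37 degrees Celsius in a qHTS format.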
On the technique in general: Cellular ATP, detected with luciferase, serves as a proxy for viable cell number.

Experimental findings from PubChem BioAssay (NCATS) are described below.

Inconclusive results are not listed. Unmarked numbers belong to inactive results. Active and inactive are the calls of the source. Calls come from the whole dose curve; as a rule, active = well fitted inhibition curve with a large enough effect; inconclusive = small, poorly fitted or top-dose-only effect; inactive = flat fitted curve, though single readings scatter.
Note: nearly all actives have a fitted effect of over 60% in size.

In the case of `Cc1ccc(S(=O)(=O)NCl)cc1`, the Potency result in the assay on ICS, with JCK, in the assay on N140, with P93_24, in the assay with P94_40 and in the assay on PAD was “inactive” each time. The Potency result in the assay with PC15, in the assay with PC26, in the assay on PC49, in the assay with SC27B, in the assay with TAB109 and with TAB113 was “inactive” throughout. The Potency result in the assay on TAB165 and with W2 was “inactive” throughout. Moreover, the max response in the assay with KB-3-1 was 2.64%.
Consider `CCOC(C)OCC`, for which the Potency entry in the assay on ICS, with JCK, in the assay with N140, in the assay with P93_24, in the assay with P94_40 and in the assay with PAD was “inactive” in each case. The Potency entry with PC15, in the assay on PC26, in the assay with PC49, in the assay on SC27B, with TAB109 and in the assay on TAB113 was “inactive” throughout. The Potency entry in the assay on TAB165 and with W2 was “inactive” throughout. The max response with KB-3-1 is -6.86%.
On to `CCOc1ccc(S(=O)(=O)O)c2cccnc12`, for which the Potency entry in the assay with ICS, in the assay with JCK, in the assay with N140, with P93_24, in the assay with P94_40 and with PAD was “inactive” each time. Further, the Potency result in the assay with PC15, in the assay on PC26, in the assay on PC49, in the assay with SC27B, in the assay on TAB109 and with TAB113 was “inactive” in each case. Besides, the Potency result in the assay with TAB165 and in the assay on W2 was “inactive” in each case. Also, the max response in the assay with KB-3-1 is 5.36%.
Take `CCCCO`: the Potency result in the assay on ICS, in the assay on JCK, with N140, with P93_24, with P94_40 and in the assay on PAD was “inactive” throughout. In addition, the Potency result in the assay on PC15, in the assay on PC26, with PC49, in the assay with SC27B, in the assay with TAB109 and with TAB113 was “inactive” throughout. Further, the Potency entry in the assay with TAB165 and in the assay on W2 was “inactive” each time. Further, the max response in the assay on KB-3-1 is -19.5%.
Turning to `CC(=O)[C@H]1CC[C@H]2[C@@H]3C=CC4=CC(=O)CC[C@@]4(C)[C@H]3CC[C@]12C`, the Potency entry in the assay with ICS, in the assay with JCK, in the assay on N140, in the assay with P93_24, in the assay on P94_40 and in the assay on PAD was “inactive” throughout. For the same molecule, the Potency result in the assay with PC15, in the assay on PC26, in the assay with PC49, in the assay with SC27B, in the assay on TAB109 and in the assay on TAB113 was “inactive” in each case. Further, the Potency result in the assay on TAB165 and in the assay on W2 was “inactive” each time. The max response in the assay with KB-3-1 was -2.63%.
With `COc1cc(C)c(/C=C/C(C)=C/C=C/C(C)=C/C(=O)O)c(C)c1C`, the Potency result in the assay on ICS, in the assay with JCK, in the assay on N140, in the assay on P93_24, with P94_40 and with PAD was “inactive” each time. Further, the Potency result in the assay on PC15, in the assay on PC26, in the assay on PC49, with SC27B, in the assay on TAB109 and in the assay with TAB113 was “inactive” in each case. The Potency entry in the assay on TAB165 and in the assay on W2 was “inactive” in each case. Also, the max response in the assay with KB-3-1 is -4.57%.
In the case of `CC1CCC(NC(=O)N(CCCl)N=O)CC1` (stereo not given), the Potency result in the assay on ICS, in the assay on JCK, in the assay with N140, in the assay on P93_24, in the assay with P94_40 and with PAD was “inactive” in each case. The Potency entry with PC15, in the assay with PC26, with PC49, with SC27B, in the assay with TAB109 and in the assay with TAB113 was “inactive” throughout. Moreover, the Potency result with TAB165 is “inactive”. The Potency with W2 was 10.7 µM (active). In addition, in the assay on KB-3-1, the max response is 8.06%.
As for `CCN(CC)CCOC(=O)c1cccnc1`, the Potency result in the assay with ICS, with JCK, in the assay on N140, in the assay on P93_24, with P94_40 and with PAD was “inactive” in each case. The Potency entry in the assay with PC15, in the assay on PC26, in the assay with PC49, with SC27B, with TAB109 and in the assay with TAB113 was “inactive” in each case. Further, the Potency result in the assay on TAB165 and in the assay on W2 was “inactive” each time. Further, the max response in the assay with KB-3-1 was 21.6%.
For `C[C@H](O)CN(C)C`, the Potency result in the assay on ICS, in the assay with JCK, with N140, in the assay on P93_24, in the assay on P94_40 and in the assay with PAD was “inactive” in each case. Moreover, the Potency result in the assay with PC15, with PC26, in the assay on PC49, in the assay with SC27B, in the assay with TAB109 and in the assay with TAB113 was “inactive” each time. Further, the Potency entry in the assay on TAB165 and in the assay with W2 was “inactive” each time. The max response in the assay with KB-3-1 is 10.7%.
`Cc1ncc(C[n+]2csc(CCOP(=O)(O)OP(=O)(O)O)c2C)c(N)n1`: the Potency entry with ICS, in the assay on JCK, in the assay with N140, in the assay on P93_24, in the assay with P94_40 and in the assay on PAD was “inactive” each time. In addition, the Potency entry in the assay with PC15, in the assay on PC26, in the assay with PC49, with SC27B, in the assay with TAB109 and in the assay on TAB113 was “inactive” each time. In addition, the Potency result with TAB165 and in the assay with W2 was “inactive” in each case. Also, the max response in the assay with KB-3-1 was -1.51%.
As for `O=S(=O)(O)CCCS(=O)(=O)O`, the Potency result in the assay on ICS, with JCK, in the assay with N140, with P93_24, in the assay with P94_40 and with PAD was “inactive” each time. The Potency entry with PC15, in the assay with PC26, in the assay with PC49, in the assay with SC27B, with TAB109 and in the assay on TAB113 was “inactive” throughout. Further, the Potency entry in the assay with TAB165 and in the assay with W2 was “inactive” throughout. Moreover, the max response in the assay on KB-3-1 was 0.835%.
On to `CC(C)CCC[C@@H](C)[C@H]1CC[C@H]2[C@@H]3CC[C@@H]4C[C@H](O)CC[C@]4(C)[C@H]3CC[C@]12C`, for which the Potency result in the assay on ICS, in the assay on JCK, in the assay on N140, with P93_24, with P94_40 and with PAD was “inactive” in each case. In addition, the Potency result with PC15, with PC26, with PC49, with SC27B, with TAB109 and with TAB113 was “inactive” each time. Further, the Potency entry in the assay with TAB165 and with W2 was “inactive” each time. Further, the max response in the assay with KB-3-1 is -12.6%.
Take `CC(=O)Nc1ccc(OC(=O)c2ccccc2O)cc1`: the Potency result with ICS, in the assay on JCK, in the assay with N140, in the assay on P93_24, with P94_40 and with PAD was “inactive” throughout. In addition, the Potency entry in the assay on PC15, in the assay on PC26, in the assay with PC49, in the assay with SC27B, in the assay with TAB109 and with TAB113 was “inactive” each time. Moreover, the Potency entry in the assay on TAB165 and with W2 was “inactive” each time. Moreover, the max response in the assay on KB-3-1 is -18%.
Consider `OC[C@H]1O[C@@](CO)(O[C@H]2O[C@H](CO)[C@@H](O)[C@H](O)[C@H]2O)[C@@H](O)[C@@H]1O`, for which the Potency entry in the assay with ICS, with JCK, in the assay with N140, in the assay with P93_24, with P94_40 and with PAD was “inactive” throughout. Further, the Potency entry in the assay with PC15, with PC26, with PC49, with SC27B, with TAB109 and in the assay on TAB113 was “inactive” throughout. Moreover, the Potency entry in the assay on TAB165 and in the assay on W2 was “inactive” each time. Moreover, the max response with KB-3-1 is 8.24%.
Take `CCCc1ccc(C(=O)O)cc1`: the Potency result with ICS, with JCK, in the assay on N140, in the assay with P93_24, with P94_40 and with PAD was “inactive” each time. Further, the Potency entry in the assay with PC15, with PC26, in the assay with PC49, in the assay on SC27B, in the assay on TAB109 and in the assay with TAB113 was “inactive” throughout. The Potency entry in the assay on TAB165 and in the assay on W2 was “inactive” in each case. Besides, the max response in the assay on KB-3-1 is 8.62%.
With `Cc1ncc(C[n+]2csc(CCO)c2C)c(N)n1`, the Potency entry in the assay on ICS, in the assay with JCK, in the assay on N140, in the assay with P93_24, in the assay with P94_40 and in the assay on PAD was “inactive” in each case. Moreover, the Potency result in the assay on PC15, in the assay on PC26, with PC49, with SC27B, with TAB109 and with TAB113 was “inactive” each time. Further, the Potency entry in the assay on TAB165 and in the assay on W2 was “inactive” throughout. Also, the max response in the assay on KB-3-1 is -14.6%.
For the molecule `CCCC(=O)O`, the Potency entry in the assay on ICS, in the assay on JCK, with N140, with P93_24, in the assay with P94_40 and in the assay on PAD was “inactive” throughout. In addition, the Potency result with PC15, in the assay on PC26, in the assay on PC49, in the assay with SC27B, in the assay on TAB109 and in the assay on TAB113 was “inactive” in each case. Also, the Potency entry in the assay on TAB165 and in the assay on W2 was “inactive” each time. Also, the max response in the assay on KB-3-1 is 2.03%.
